Results from paper PMC5540273 (PLoS ONE, 2017).
Like-named read-outs stand apart in the source and are kept apart here.

What was measured:
Settings in all cases: n = 1
CSNK1A1 = test system: CSNK1A1
CSNK1D = test system: CSNK1D
CSNK1E = test system: CSNK1E
CSNK1G1 = test system: CSNK1G1
CSNK1G2 = test system: CSNK1G2
CSNK1G3 = test system: CSNK1G3
CSNK2A1 = test system: CSNK2A1
CSNK2A2 = test system: CSNK2A2
CTK = test system: T1, CTK
T1 construct: gene MATK

DAPK1 = test system: DAPK1
[1] = concentration: 1 μM, replicates: in singlicate
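Also: KINOMEscan kinase panel screen.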

Compound	%Inh (CSNK1A1; [1])	%Inh (CSNK1D; [1])	%Inh (CSNK1E; [1])	%Inh (CSNK1G1; [1])	%Inh (CSNK1G2; [1])	%Inh (CSNK1G3; [1])	%Inh (CSNK2A1; [1])	%Inh (CSNK2A2; [1])	%Inh (CTK; [1])	%Inh (DAPK1; [1])	%Inh (CSNK1A1; 1 µM)	%Inh (CSNK1D; 1 µM)	%Inh (CSNK1E; 1 µM)	%Inh (CSNK1G1; 1 µM)	%Inh (CSNK1G2; 1 µM)	%Inh (CSNK1G3; 1 µM)	%Inh (CSNK2A1; 1 µM)	%Inh (CSNK2A2; 1 µM)	%Inh (CTK; 1 µM)	%Inh (DAPK1; 1 µM)
Nc1nc(-c2nccs2)c(-c2ccnc3ccccc23)s1 [GW693542]	40%	58%	41%	9%	0%	24%	0%	2%	0%	0%	–	–	–	–	–	–	–	–	–	–
C[C@@H]1CCCCN1c1cc(-c2ccc3c(N)n[nH]c3c2)nc(N)n1 [GSK2258759]	0%	39%	35%	6%	0%	26%	6%	76%	0%	18%	–	–	–	–	–	–	–	–	–	–
Fc1cc(Cl)ccc1Nc1ccnc2cc(I)ccc12 [GW551191]	0%	5%	35%	4%	0%	20%	0%	0%	0%	19%	–	–	–	–	–	–	–	–	–	–
COc1ccc2nc(-c3cccc(C)n3)nc(Nc3ccncc3)c2c1 [GSK204919]	31%	49%	64%	0%	0%	7%	4%	0%	0%	0%	–	–	–	–	–	–	–	–	–	–
COc1cc2nccc(Nc3ccc(NC(=O)c4ccc(C)cc4)c(O)c3)c2cc1OC.Cl [GW440132]	0%	2%	45%	0%	0%	30%	0%	0%	0%	0%	–	–	–	–	–	–	–	–	–	–
Cc1cccc(-c2nc(Nc3ccncc3)c3ccccc3n2)n1 [GW855857]	46%	73%	77%	0%	20%	12%	0%	0%	0%	0%	–	–	–	–	–	–	–	–	–	–
O=C1NC(=O)C(N2CCc3ccccc32)=C1c1ccccc1Cl [SB-373598]	33%	18%	18%	13%	9%	14%	2%	15%	0%	22%	–	–	–	–	–	–	–	–	–	–
Cc1ccc(NC(=O)Nc2cccc(C(F)(F)F)c2)cc1 [GSK955403]	–	–	–	–	–	–	–	–	–	–	0%	0%	0%	0%	1%	0%	1%	0%	0%	18%
COc1cccc(-c2cc(-c3c[nH]nc3-c3ccccn3)ccn2)c1 [GW680338]	31%	25%	23%	1%	3%	10%	4%	11%	0%	0%	–	–	–	–	–	–	–	–	–	–
Cc1cccc(-c2cc(Nc3ccncc3)c3ccccc3n2)n1 [GSK223675]	0%	14%	50%	10%	0%	17%	7%	2%	0%	18%	–	–	–	–	–	–	–	–	–	–
CN(C)CCN(C)C(=O)c1cc(-c2ccncc2)c(-c2ccc(Cl)c(O)c2)o1.Cl.Cl [SB-710397]	62%	90%	93.4%	0%	0%	14%	0%	4%	0%	4%	–	–	–	–	–	–	–	–	–	–
COc1cc2ncnc(Nc3ccc4nc(-c5ccccc5)[nH]c4c3)c2cc1OC.Cl [GW282450]	0%	6%	24%	15%	0%	17%	5%	98.4%	0%	1%	–	–	–	–	–	–	–	–	–	–
Clc1cc(Cl)cc(Nc2ccnc(Nc3cc(Cl)cc(Cl)c3)n2)c1 [GSK175726]	0%	17%	57%	22%	0%	9%	4%	89%	0%	11%	–	–	–	–	–	–	–	–	–	–
O=C(Nc1n[nH]c2nc(-c3nccs3)c(Br)cc12)C1CC1 [SB-742251]	0%	21%	14%	13%	0%	0%	0%	36%	15%	0%	–	–	–	–	–	–	–	–	–	–
COC(=O)c1c(-c2ccccc2)c2cc(C(=O)O)ccc2c(=O)n1Cc1ccccc1	0%	7%	0%	0%	0%	0%	0%	0%	0%	0%	–	–	–	–	–	–	–	–	–	–
Cn1ccc2ncnc(Oc3cccc(C(=O)Nc4ccccc4)c3)c21	0%	0%	1%	0%	0%	2%	25%	11%	17%	20%	–	–	–	–	–	–	–	–	–	–
